In PubChem BioAssay:
Where “and” joins values, the source holds several entries; their conditions need not be identical. Equal entries are not always repeated. For part of these data: Results with a measured potency or affinity are listed apart. Calls of active or inactive are those of the source. Rule as the data show it, unless noted: active = parasite load remaining mostly below about 12% (no sharp cut-off); inactive = mostly above about 10%.

How the values were obtained:
[1] = polyglutamine-triggered caspase-3 activation inhibitors, cell-based (AID 1583); details: polyglutamine-induced caspase-3 activation, cell assay; stronger effect = higher value;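 tested at 10 µM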
[2] = suppressors of polyQ aggregation in yeast, 75Q-TubU reporter (AID 1593); details: Yeast 75Q polyglutamine aggregation reporter
[3] = rescue of polyQ-huntingtin neuronal dysfunction in worms, whole organism, C. elegans mechanosensory neurons, N-terminal huntingtin (AID 1599); details: touch response, stronger effect = higher value
[4] = inhibitors of mitochondrial cytochrome c release, biochemical, purified mitochondria (AID 1603); details: stronger effect = lower value;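 also: mouse liver mitochondria challenged with calcium chloride; signal normalized to the plate average as 100%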
[5] = inhibitors of polyQ protein aggregation (AID 1604); details: polyglutamine-induced protein aggregation inhibition assay; stronger effect = higher value; tested at 2.5 µM
[6] = enhancers of glutamate uptake in motor neurons, MN-1 cell line (AID 1612); details: MN-1 motor neuron cells, stronger effect = higher value;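 also: tested at 1 µM final; 0% = mean of DMSO vehicle wells on each plate; positive means more glutamate uptake than control and negative means less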
[7] = reducers of polyQ inclusions in PC12 cells, cell-based, NGF-treated PC12, GFPQ80 (AID 1614); details: PC12 NGF-treated GFP-polyQ80 inclusion reduction;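 also: lower means fewer inclusions and 0 means no inclusions at all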
[8] = suppressors of polyglutamine aggregation in yeast, 75Q-TubH (AID 1616); details: S. cerevisiae 75Q-TubH polyglutamine aggregation suppression; stronger effect = higher value
[9] = liver-stage malaria parasite growth inhibition, primary screen, cell-based, HepG2, luciferase luminescence, HepG2 viability (AID 624349);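 also: 100% = mean of DMSO negative control wells on the same plate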; details: P. berghei liver stage in HepG2, luciferase luminescence, concentration not given here; parasite load remaining: stronger effect = lower value; viability: measured here: HepG2 viability without parasites
[10] = biological target: 6-phosphogluconate dehydrogenase, decarboxylating (Homo sapiens) (UniProt P52209); assay: 6PGD enzyme inhibitors, primary screen, biochemical, human, recombinant enzyme, NADPH absorbance (AID 1159550;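 active = at least 20% inhibition of 6-phosphogluconate dehydrogenase activity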); details: recombinant 6PGD, NADPH absorbance 341 nm; at 10 µM; stronger effect = higher value
[11] = differential killing of epithelial or mesenchymal cells, primary screen, imaging, PC-3E GFP, TEM4-18 mCherry, co-culture (AID 1345086;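 active = compounds killing one labelled cell type while sparing the other, by normalised counts and ratio limits, not self-fluorescent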;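 as to all read-outs here: cells exposed to compound for 72 h before imaging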;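 as to red/green cell ratio (normalised): normalised mesenchymal count divided by normalised epithelial count so high means epithelial killing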); details: imaging cell counts, at 1 µM; for red/green cell ratio (normalised): actives lie on both sides, counts scaled to control wells, 1 = unselective
[12] = sensitizers of A549 cells to miR-34 induction, primary screen, imaging, A549 dox-inducible miR-34, nuclei and caspase counts (AID 1347080;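 active = compounds whose cell count with miR-34 switched on is under 0.7 times the count with it off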); details: A549 miR-34 inducible, Hoechst nuclei count, 48 h
[13] = biological target: NAD(+) hydrolase SARM1 (Homo sapiens) (UniProt Q6SZW1); assay: SARM1 TIR NADase inhibitors, cell lysate, NAD-Glo luminescence (AID 1508614;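 active = compound whose remaining NAD level is above about 45 nM, limit read from the data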;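 also: higher remaining NAD means stronger inhibition of SARM1 NADase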); details: SAM-TIR HEK293T lysate NADase, at 1 µM, stronger effect = higher value
[14] = biological target: Mitogen-activated protein kinase 7 (Homo sapiens) (UniProt Q13164); assay: ERK5 transactivation activators in reporter cells, primary screen, cell-based, HTS (AID 1508626;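 active = luciferase signal above three times the same-plate solvent-only control wells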;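 also: luciferase driven by Gal4-ERK5 fusion binding five Gal4 sites before minimal TATA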); details: HeLa Gal4-ERK5 transactivation, 18 h, at 5 µM, stronger effect = higher value
[15] = hESC survival regulators, cell-based (AID 493140; call rule not given here;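 also: cells exposed to compounds for four days before counting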); details: human embryonic stem cell survival screen; stronger effect = higher value
[16] = measured here: epithelial PC-3E GFP cell survival
[17] = measured here: mesenchymal TEM4-18 mCherry cell survival
[18] = stronger effect = lower value, cell number ratio, induced over uninduced
[19] = measured here: relative caspase fold change +Dox/-Dox
[20] = measured here: total cells with miR-34 induction, stronger effect = lower value
[21] = measured here: total cells without miR-34 induction

Chain of 6-phosphogluconate dehydrogenase, decarboxylating (Homo sapiens) (P52209 whole entry, looked up): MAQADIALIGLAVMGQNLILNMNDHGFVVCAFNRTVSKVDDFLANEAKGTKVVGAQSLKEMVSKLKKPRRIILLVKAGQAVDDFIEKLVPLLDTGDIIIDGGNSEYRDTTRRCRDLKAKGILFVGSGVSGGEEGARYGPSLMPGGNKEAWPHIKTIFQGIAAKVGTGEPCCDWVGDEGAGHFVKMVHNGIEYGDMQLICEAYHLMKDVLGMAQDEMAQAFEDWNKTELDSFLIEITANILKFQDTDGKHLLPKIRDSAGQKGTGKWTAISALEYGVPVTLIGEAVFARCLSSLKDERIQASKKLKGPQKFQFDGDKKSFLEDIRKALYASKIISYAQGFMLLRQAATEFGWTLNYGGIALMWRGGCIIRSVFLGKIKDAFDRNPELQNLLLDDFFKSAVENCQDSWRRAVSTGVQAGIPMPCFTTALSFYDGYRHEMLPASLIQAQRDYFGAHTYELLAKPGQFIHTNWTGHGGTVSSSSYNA
Chain of Mitogen-activated protein kinase 7 (Homo sapiens) (Q13164 whole entry, looked up, the tested form may be a part): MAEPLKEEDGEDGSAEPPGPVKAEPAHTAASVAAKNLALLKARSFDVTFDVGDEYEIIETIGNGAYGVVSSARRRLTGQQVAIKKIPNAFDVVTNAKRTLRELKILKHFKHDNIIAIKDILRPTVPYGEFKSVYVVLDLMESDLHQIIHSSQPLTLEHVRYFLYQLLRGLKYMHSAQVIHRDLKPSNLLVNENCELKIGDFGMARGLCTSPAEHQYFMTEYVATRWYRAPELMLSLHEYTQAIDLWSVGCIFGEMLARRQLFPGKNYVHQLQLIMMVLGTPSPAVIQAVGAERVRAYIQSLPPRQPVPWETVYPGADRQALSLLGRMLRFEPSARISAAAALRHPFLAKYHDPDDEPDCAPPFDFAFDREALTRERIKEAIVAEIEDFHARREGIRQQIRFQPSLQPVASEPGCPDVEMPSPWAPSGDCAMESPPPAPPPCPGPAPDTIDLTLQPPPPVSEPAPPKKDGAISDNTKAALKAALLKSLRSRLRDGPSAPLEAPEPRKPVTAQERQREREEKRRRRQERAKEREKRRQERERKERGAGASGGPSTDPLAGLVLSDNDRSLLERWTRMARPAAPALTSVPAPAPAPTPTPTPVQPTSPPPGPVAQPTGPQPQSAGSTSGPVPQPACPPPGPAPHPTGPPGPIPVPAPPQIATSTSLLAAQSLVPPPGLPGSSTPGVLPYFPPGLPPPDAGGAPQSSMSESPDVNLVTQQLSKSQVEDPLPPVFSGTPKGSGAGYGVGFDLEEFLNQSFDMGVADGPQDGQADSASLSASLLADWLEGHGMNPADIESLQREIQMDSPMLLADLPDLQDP
Chain of NAD(+) hydrolase SARM1 (Homo sapiens) (Q6SZW1 whole entry, looked up, the tested form may be a part): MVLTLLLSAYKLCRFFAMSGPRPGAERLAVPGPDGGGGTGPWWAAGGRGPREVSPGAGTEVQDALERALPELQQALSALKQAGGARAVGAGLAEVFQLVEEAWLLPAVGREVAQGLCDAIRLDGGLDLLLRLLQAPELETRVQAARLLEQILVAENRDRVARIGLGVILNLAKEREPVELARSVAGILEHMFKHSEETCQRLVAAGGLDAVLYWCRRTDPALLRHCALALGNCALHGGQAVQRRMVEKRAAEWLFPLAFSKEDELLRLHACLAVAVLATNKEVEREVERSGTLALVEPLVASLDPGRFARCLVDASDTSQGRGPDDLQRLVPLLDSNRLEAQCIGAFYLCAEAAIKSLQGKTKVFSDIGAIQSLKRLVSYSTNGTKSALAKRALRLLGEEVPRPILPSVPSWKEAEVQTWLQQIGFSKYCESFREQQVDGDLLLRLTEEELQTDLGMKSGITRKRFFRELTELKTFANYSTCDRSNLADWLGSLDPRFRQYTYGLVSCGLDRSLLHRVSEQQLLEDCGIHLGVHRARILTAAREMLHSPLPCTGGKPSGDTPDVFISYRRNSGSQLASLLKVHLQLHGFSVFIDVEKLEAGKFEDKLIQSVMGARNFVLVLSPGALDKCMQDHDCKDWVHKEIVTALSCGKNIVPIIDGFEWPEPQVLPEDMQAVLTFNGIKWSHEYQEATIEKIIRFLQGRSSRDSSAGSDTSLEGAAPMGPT

NC(N)=O
inhibition [1]: 5.74%
score [2]: 1.17
rescue above control [3]: 4.79
cytochrome c release ratio [4]: 1.04
inhibition of aggregation [5]: 43.7%
glutamate uptake change [6]: -1.11%
inclusion score [7]: 2
aggregation suppression score [8]: 1.21
parasite load remaining [9]: 107% (inactive) and 54.8% (inactive)
viability [9]: 72.7% and 99.5%
inhibition [10]: -2.6% (inactive)
red/green cell ratio (normalised) [11]: 0.95 (inactive)
normalised cell number [11, 16]: 1.22
normalised cell number [11, 17]: 1.16
fold change [12, 18]: 0.93 (inactive)
fold change [12, 19]: 2.44
cell count [12, 20]: 12300
cell count [12, 21]: 13300
remaining NAD [13]: 10 nM (inactive)
luciferase signal [14]: 52 AU (inactive)

COc1ccc([C@@H]2CC(=O)c3c(O)cc(O)cc3O2)cc1O
inhibition [1]: 11%
score [2]: 0.56
rescue above control [3]: 6.5
cytochrome c release ratio [4]: 0.93
inhibition of aggregation [5]: 17%
glutamate uptake change [6]: 0%
inclusion score [7]: 2
aggregation suppression score [8]: 0.264
survival [15]: 17.8 (inactive)
parasite load remaining [9]: 25.2% (inactive) and 110% (inactive)
viability [9]: 46.9% and 88%
inhibition [10]: 4.68% (inactive)
red/green cell ratio (normalised) [11]: 0.91 (inactive)
normalised cell number [11, 16]: 1.28
normalised cell number [11, 17]: 1.16
fold change [12, 18]: 0.922 (inactive) and 1.13 (inactive)
fold change [12, 19]: 1.33 and 0.691
cell count [12, 20]: 8710 and 6120
cell count [12, 21]: 9450 and 5440
luciferase signal [14]: 48 AU (inactive)

C[n+]1cccc(C(=O)[O-])c1
parasite load remaining [9]: 79.8% (inactive)
viability [9]: 103%
inhibition [10]: -5.32% (inactive)
red/green cell ratio (normalised) [11]: 0.83 (inactive)
normalised cell number [11, 16]: 0.9
normalised cell number [11, 17]: 0.75
fold change [12, 18]: 0.877 (inactive)
fold change [12, 19]: 1.44
cell count [12, 20]: 9790
cell count [12, 21]: 11200
luciferase signal [14]: 44 AU (inactive)

CC(=O)Nc1ccc(OC(=O)c2ccccc2O)cc1
inhibition [1]: -0.86%
score [2]: 0.55
rescue above control [3]: 4.5
cytochrome c release ratio [4]: 1.29
inhibition of aggregation [5]: 92.3%
glutamate uptake change [6]: 0.86%
inclusion score [7]: 2
aggregation suppression score [8]: 0.54
parasite load remaining [9]: 50.3% (inactive)
viability [9]: 71.4%
inhibition [10]: -12.6% (inactive)
red/green cell ratio (normalised) [11]: 0.93 (inactive)
normalised cell number [11, 16]: 1.16
normalised cell number [11, 17]: 1.08
remaining NAD [13]: 10 nM (inactive)
luciferase signal [14]: 40 AU (inactive)

CCCCCCCCCCCCCCCC(=O)OC/C=C(C)/C=C/C=C(C)/C=C/C1=C(C)CCCC1(C)C
inhibition [1]: -19.1%
score [2]: 1.38
rescue above control [3]: 3.93
cytochrome c release ratio [4]: 1.03
inhibition of aggregation [5]: 46%
glutamate uptake change [6]: 4.94%
inclusion score [7]: 2
aggregation suppression score [8]: 0.6
parasite load remaining [9]: 174% (inactive) and 50.5% (inactive)
viability [9]: 86.2% and 95%
inhibition [10]: 1.58% (inactive)
red/green cell ratio (normalised) [11]: 1.41 (inactive)
normalised cell number [11, 16]: 0.95
normalised cell number [11, 17]: 1.34
fold change [12, 18]: 0.809 (inactive)
fold change [12, 19]: 0.861
cell count [12, 20]: 9920
cell count [12, 21]: 12300
remaining NAD [13]: 10 nM (inactive)
luciferase signal [14]: 624 AU (active)

CC1=C(/C=C/C(C)=C/C=C/C(C)=C/CO)C(C)(C)CCC1
inhibition [1]: 25.6%
score [2]: -0.82
rescue above control [3]: 28.1
cytochrome c release ratio [4]: 1.19
inhibition of aggregation [5]: 88.9%
glutamate uptake change [6]: -6.81%
aggregation suppression score [8]: 0.11
parasite load remaining [9]: 115% (inactive) and 48.9% (inactive)
viability [9]: 69.5% and 99.6%
inhibition [10]: -7.77% (inactive)
red/green cell ratio (normalised) [11]: 1.32 (inactive)
normalised cell number [11, 16]: 0.9
normalised cell number [11, 17]: 1.18
fold change [12, 18]: 0.915 (inactive)
fold change [12, 19]: 2.67
cell count [12, 20]: 11800
cell count [12, 21]: 12800
remaining NAD [13]: 10 nM (inactive)
luciferase signal [14]: 48 AU (inactive)

CN1CC(=O)N=C1N
inhibition [1]: -27.2%
score [2]: 1.33
rescue above control [3]: -3.62
cytochrome c release ratio [4]: 0.51
inhibition of aggregation [5]: 97.4%
glutamate uptake change [6]: 32%
inclusion score [7]: 2
aggregation suppression score [8]: 1.7
inhibition [10]: 10.8% (inactive)
red/green cell ratio (normalised) [11]: 1.04 (inactive)
normalised cell number [11, 16]: 0.96
normalised cell number [11, 17]: 1
remaining NAD [13]: 10 nM (inactive)
luciferase signal [14]: 68 AU (inactive)
